Assay outcomes: PubChem BioAssay, National Center for Advancing Translational Sciences (NCATS)
Cycloheximide cs: Cycloheximide Counterscreen for Small Molecule Inhibitors of Shiga Toxin; 300,000 compounds, 12% hits; max response, %; AID 2314, 2010; cell reporter, cycloheximide protein synthesis inhibition counterscreen; in the data active means max response mostly above about 13%, no sharp cut-off; inactive means mostly below about 14%; further: read at 38.3 µM for the half of the compounds with a filed dose; 0% is about no effect
Pf growth 96h: Primary qHTS for delayed death inhibitors of the malarial parasite plastid, 96 hour incubation; AID 504834, 2011; 320,000 compounds, 6.9% hits; P. falciparum luciferase reporter growth, 96 h; Potency, µM (series often up to 28.7 µM), for the others: at the top dose activity change, negative = inhibition, most hits filed as inhibitors; further: potency means the concentration at half of the fitted maximal effect; on the % scale 0 is the no-effect control and ±100 the full control effect
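Two parasite generations (96 h, 37 C, 5% CO2) of compound exposure in infected erythrocytes (0.05% parasitemia, 2% hematocrit). Luciferase-reporter P. falciparum; decreased luminescence indicates inhibited growth, aimed at apicoplast-acting delayed death.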
SARS PLP yeast: qHTS of Yeast-based Assay for SARS-CoV PLP; S. cerevisiae expressing SARS-CoV PLpro, growth rescue; Potency, µM (top dose mostly 32.9 µM), for the others: top-dose activity, positive = growth rescue, usual class: activators; 330,000 compounds, 0.19% hits; AID 485353, 2010; calls by dose curve; further: potency means the concentration at half of the fitted maximal effect; 0% is about no effect; nearly all actives have a fitted effect of over 55% in size
Pf growth 48h: Primary qHTS for delayed death inhibitors of the malarial parasite plastid, 48 hour incubation; P. falciparum luciferase growth in erythrocytes, 48 h; Potency, µM (doses to about 28.7 µM), for the others: at the top dose activity change, negative = inhibition, usual class: inhibitors; 310,000 compounds, 5.9% hits; further: potency means the concentration at half of the fitted maximal effect; on the % scale 0 is the no-effect control and ±100 the full control effect
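Luciferase-expressing parasites in RBCs, 2% Hct / 0.1% parasitemia final; RPMI 1640 + 0.5% Albumax; 37 C, 5% CO2, one generation; luminescence read-out, lower signal = inhibition.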
Shiga inhibitor: A qHTS for Small Molecule Inhibitors of Shiga Toxin | inhibition, % at 38.7 µM | Vero cells, Shiga toxin protein synthesis inhibition reporter | 290,000 compounds, 9.2% hits; in the data active means inhibition mostly above about 28%, no sharp cut-off; inactive means mostly below about 43%; further: 0% is about no effect
NS1 function inh: qHTS Assay for Inhibitors of Influenza NS1 Protein Function. Potency, µM (top dose mostly 46.1 µM), for the others: top-dose activity, positive = more growth. 270,000 compounds, 0.4% hits. AID 2326, 2010; calls by dose curve; further: potency means the concentration at half of the fitted maximal effect; actives are rising curves; nearly all actives have a fitted effect of over 50% in size
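Recovery from NS1-induced slow growth read by OD600 in budding yeast switched to galactose assay medium (pH 6.0, -URA) at 1:100 dilution. Compound 23 nl per well; the matching strain lacking NS1 serves as control.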
* = called active by the depositor; i = inactive; u = inconclusive; x = no result shown; [ ] = remark or other dose. In the library only some 21% were active in any assay of this set; here they are far more common. Unless noted, the call rests on the fitted dose curve; in most records, active means well fitted inhibition curve with a large enough effect; inconclusive means small, poorly fitted or top-dose-only effect, or another doubt; inactive means no such curve, though single readings can be large or run the other way.

SMILES	Cycloheximide cs	Pf growth 96h	SARS PLP yeast	Pf growth 48h	Shiga inhibitor	NS1 function inh
CSc1ccccc1NC(=O)Nc1ccc(F)c(Cl)c1	34*	u	-6%	57%	61*	8%
O=C1NC(c2ccc(Br)cc2)Nc2sc3c(c21)CCC3 (stereo not given)	15	19%	-3%	5%	23	0%
COc1ccccc1N(C)S(=O)(=O)c1ccc(C)c(C(=O)NC(C)c2ccccn2)c1 (stereo not given)	x	u	1%	u	x	x
CCN(CC)CCNC(=O)c1ccc(NC(=O)c2cccc(S(=O)(=O)Nc3ccc(C)cc3)c2)cc1	3	1.2µM*	-3%	0.37µM*	-6	x
COCC(=O)Nc1c(C(=O)Nc2ccc3c(c2)OCCO3)oc2ccccc12	36*	i	1%	369%	93*	x
COc1ccc(-c2csc(NC3CCCCC3)n2)c(OC)c1	26*	u	-2%	9.3µM*	60*	10%
O=C(CCN1C(=O)/C(=C/C=C/c2ccccc2)SC1=S)Nc1cccnc1	47*	8%	14%	48%	86*	17%
O=C(c1ccc(Cl)cc1)c1c[nH]c(C(=O)NNc2ccccc2)c1	-7	24%	0%	7%	-20	1%
COCCNC(=O)COc1ccc(Br)cc1Cl	33*	11%	12%[6.58 µM]	x	42	-6%
CC(Oc1cccc(Cl)c1)C(=O)Nc1cc(S(=O)(=O)N2CCCCC2)ccc1N1CCOCC1 (stereo not given)	x	10µM*	x	10µM*	x	x
O=C(Nc1cccc(F)c1)/C(=C\c1ccco1)NC(=O)c1ccco1	-2	u	u	1%	5	-2%
CC1OC(Oc2c(-c3cc(O)c(O)c(O)c3)oc3cc(O)cc(O)c3c2=O)C(O)C(O)C1O (stereo not given)	1	-102%	0%	9.3µM*	-7	1%
CCOc1ccc(-c2nc(N)ncc2-c2ccc(OC)cc2)c(O)c1	-3	u	-21%	u	14	5%
CCN(C(=O)c1cc2c(s1)-c1ccccc1S(=O)(=O)C2)c1cc(OC)ccc1OC	-1	u	4%	9.3µM*	3	13%
Cc1cccc(C)c1NC(=O)CSc1nnc(-c2cnccn2)n1C	-2	10%	-1%	7%	-4	-2%
COc1ccccc1C1(O)CCN(CCCn2c3ccccc3c3ccccc32)CC1	-17	x	x	x	-28	x
O=C(Nc1cc(Cl)ccc1Oc1ccccc1)c1cnccn1	-3	u	1%	x	-8	-6%
COCCNC(=O)CN(C(=O)CCC(=O)Nc1ccccn1)c1ccc(C)c(C)c1	8	9.3µM*	3%	-18%	x	20%
CCOc1ccccc1N1Cc2cc(C)c(C)cc2C1	12	u	7%	13µM*	22	13%
CCOc1ccc(OCc2cccc(C(=O)N/N=C/c3cccnc3)c2)cc1	88*	234%	8%	254%	166*	7%
Cc1c2cnn(CC(=O)NC3CCCC3)c(=O)c2c(C)n1Cc1ccccc1	29*	21%	15%	55%	77*	16%
CCn1ncc(CN2CCCC(C(=O)Nc3cccc(-c4cc5ccccc5[nH]4)c3)C2)c1C (stereo not given)	-1	-9%	2%	4.1µM*	-10	u
CSc1ccccc1C(=O)N1CCN(S(=O)(=O)c2sc(C(=O)O)c(C)c2C(=O)O)CC1	x	13%	1%	67%	x	x
NS(=O)(=O)c1ccc(CCNC(=O)/C=C/c2ccccc2[N+](=O)[O-])cc1	-2	3%	1%	-2%	-5	x
COc1ccc(/C(C)=N\Nc2nc(-c3ccc(Cl)cc3)cc(C(F)(F)F)n2)cc1OC	5	u	-18%	10µM*	-11	14%
SMILES	Cycloheximide cs	Pf growth 96h	SARS PLP yeast	Pf growth 48h	Shiga inhibitor	NS1 function inh
CCCSc1nc(N2CCCC2)c2c(c1C#N)CC(C)(C)OC2	-2	u	0%	22%	12	5%
Cc1c(-n2c(SCC(N)=O)nc3ccccc3c2=O)c(=O)n(-c2ccccc2)n1C	-8	18%	-1%	12%	-1	x
Cc1cc(C)n(-c2ccc(NC(=O)C3CCCCN3C(=O)c3cc(C)oc3C)cc2)n1 (stereo not given)	2	u	-1%	-27%	-3	-9%
CCOC(=O)C1=C(O)C(=O)N(CCCn2ccnc2)C1c1ccc(OC)cc1 (stereo not given)	1	2%	-1%	5%	6	x
CCOc1ccc(C2NC(=O)NC(C)=C2C(=O)OC)cc1C (stereo not given)	-3	x	-2%	-15%	15	-6%
CC(=NCc1ccco1)c1c(O)n(-c2ccccc2)c(=O)[nH]c1=O	-1	u	-2%	0%	58	29%
CSC1=NC(C)N2C(SC)=NC(C)N12 (stereo not given)	-2	40%	1%	109%	13	2%
CCOc1ccc(NC(=O)Nc2ccc3c(c2)CCC3)cc1	3	29%	2%	3%	-6	3%
CSc1ccc(N=Nc2c(C)[nH]n(C)c2=O)cc1	46*	u	-2%	u	67*	-7%
COc1cc(C2N(c3ccccc3)CCN2c2ccccc2)cc(OC)c1OC	13*	0%	7%	10%	61	-16%
Nc1cccn2c(-c3ccc(Cl)cc3)cnc12	47*	207%	-9%	234%	197*	x
Cc1ccc2cc(C(c3nnnn3C(C)(C)C)N3CCCC3)c(=O)[nH]c2c1C (stereo not given)	26	x	2%	3.3µM*	-5	1%
Cc1ccc(NC(=O)Nc2cccc(C)n2)cc1	49*	27%	-4%	99%	103*	-5%
O=C1CCc2cc(NS(=O)(=O)c3ccc(Cl)cc3)cc3c2N1CC3	x	u	x	-25%	x	x
Cc1ccnc(NC(=O)CNC(=O)c2ccc(C)s2)c1	x	126%	2%	75%	x	x
CC(=O)c1cccc(OCC(=O)N2CCN(c3ccc(C(F)(F)F)cn3)CC2)c1	9	7.4µM*	-3%	-28%	12	x
O=C(C1CCC(=O)N1C1CCCCC1)N1CCN(c2ccc(F)cc2)CC1 (stereo not given)	-1	11%	1%	-11%	-6	-4%
O=C(Nc1ccc(NC(=O)c2cccs2)cc1)c1ccccc1	24*	-2%	0%	89%	46*	-6%
O=C(CONS(=O)(=O)c1ccc(Cl)cc1)NCCNc1ncc(C(F)(F)F)cc1Cl	-2	18%	0%	-11%	-13	4%
O=C(O)c1ccc(/C=N/NC(=O)c2cc3ccccc3cc2O)cc1	x	x	9%	x	x	x
COc1ccc(NC(=O)CCC(=O)NCCO)cc1	16*	24%	-1%	-1%	45*	-7%
NC(=O)Cc1ccc(C(=O)c2ccc(Cl)cc2Cl)s1	23*	51%	-12%	37%	48*	x
O=C(CCN1C(=O)C2CCCCC2C1=O)Nc1nc2c(F)cc(F)cc2s1 (stereo not given)	x	269%	-4%	249%	x	x
CSc1nc(NCc2ccccc2)c2c3c(sc2n1)CN(C)CC3	19*	u	-8%	13µM*	53*	-16%
CCOc1ccc(-c2nnn(CC(=O)NCc3ccco3)n2)cc1OCC	-2	i	14%	-28%	-1	16%
Cc1cccc(NC(=S)NC2CCCCC2)n1	-1	-17%	1%	5.2µM*	5	-6%
